The list is not random: actives were taken first. Their share in the collection is about 1.5%.
GALK inh: blocks human galactokinase activity. P51570. Purified GALK, Kinase-Glo residual ATP luminescence. Potency, µM (series often up to 57.5 µM), for inactives: top-dose activity change, negative = inhibition, hits mostly inhibitors. 270,000 compounds, 0.007% hits. AID 1868; note: potency is the fitted concentration of half-maximal effect
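GALK at 5 nM final was combined with compound, 35 uM ATP and 100 uM galactose in HEPES pH8.0 with MgCl2 and DTT. The reaction ran one hour at room temperature before luminescent ATP detection.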
TrxR1 inh: rat TrxR1 inhibition. O89049. 390,000 compounds, 1% hits. Potency, µM (series often up to 114 µM), without a hit: top-dose activity change, negative = inhibition, usual class: inhibitors. recombinant rTrxR1, NADPH fluorescence consumption, selenite substrate; note: potency is the fitted concentration of half-maximal effect; nearly all actives have a fitted effect of over 65% in size
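Rat TrxR1 (90 nM in the dispensed reagent) was pre-reduced with 400 uM NADPH for 5 min at room temperature, then incubated with compound for 15 min. After 400 uM selenite was added, NADPH fluorescence (Ex 340/Em 450 nm) was followed for 8 min.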
TrxR1 substrate: is turned over as a substrate by rat TrxR1; purified TrxR1 substrate turnover, NADPH consumption readout; Potency, µM (series often up to 114 µM), for inactives: at the highest dose activity change, negative = substrate turnover; 390,000 compounds, 0.01% hits; AID 588456; note: potency is the fitted concentration of half-maximal effect; nearly all actives have a fitted effect of over 50% in size
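Rat TrxR1, dispensed at 90 nM, was prereduced with 400 uM NADPH (final) for 5 min at ~22 deg C, then incubated with compound 15 min before 400 uM selenite. A first-read NADPH fluorescence drop versus no-compound background flagged substrates.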
Giardia killer: kills Giardia lamblia; Giardia lamblia trophozoite viability; activity change, % at 7.66 µM, hits read low; 340,000 compounds, 0.15% hits; in the data active = activity change below about -80%; inconclusive = between about -30% and that limit;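 note: parasites exposed to compound for two days anaerobically before the ATP read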
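Luminescent ATP signal served as the viability read-out, measured 15-30 min after adding ATP detection reagent to trophozoites that had been incubated with compounds for 48 hrs at 37 deg C anaerobically at 100 cells/well.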
PI4K2A inh: blocks human PI4K2A kinase activity; Q9BTU6; purified PI4K2A, ADP-Glo luminescence, 1 h; active compounds read low; activity change, negative = inhibition, % at 76.9 µM; 420,000 compounds, 0.13% hits; AID 1346378; in the data active = activity change below about -50%; inconclusive = mostly about -30% to -49%;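 note: -100% = wells without enzyme as full effect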
Target sequence (Q9BTU6 whole entry, looked up): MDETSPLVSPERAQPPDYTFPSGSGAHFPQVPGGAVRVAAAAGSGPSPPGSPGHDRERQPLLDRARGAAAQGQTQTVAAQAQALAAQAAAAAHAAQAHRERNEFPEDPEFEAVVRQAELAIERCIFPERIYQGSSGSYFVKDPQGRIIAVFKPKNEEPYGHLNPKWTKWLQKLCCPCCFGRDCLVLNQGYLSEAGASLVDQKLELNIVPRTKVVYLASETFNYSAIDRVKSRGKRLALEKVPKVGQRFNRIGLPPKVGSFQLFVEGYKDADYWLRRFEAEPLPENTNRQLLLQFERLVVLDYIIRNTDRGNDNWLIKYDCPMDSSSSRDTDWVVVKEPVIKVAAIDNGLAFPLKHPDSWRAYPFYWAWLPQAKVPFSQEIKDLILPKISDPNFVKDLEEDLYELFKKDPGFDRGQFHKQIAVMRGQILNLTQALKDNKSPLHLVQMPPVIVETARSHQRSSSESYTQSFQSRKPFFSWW
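In this quantitative HTS, ADP production by PI4K2A was quantified luminescently after 1 h at ambient temperature; 100 microM adenosine served as plate-quality control.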
Coupling enz: counter-screen for Giardia aldolase inhibitors: coupling enzyme system | coupling enzyme system counterscreen, AmpLite Red fluorescence | activity change, negative = inhibition, % at 58.2 µM, hits read low | 290,000 compounds, 0.67% hits; in the data active = activity change below about -30%
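First, compound is pin-transferred into glyceraldehyde-3-phosphate coupling-enzyme reagent at 57.5 uM final and held 10 min at RT. Next, substrate, coupling system and AmpLite Red are added. After 20 min RT, fluorescence (525/598 nm) is read.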
The depositor's hits bear a star; ? = inconclusive; . = not tested or not shown; ! = not active in a repeat; [ ] = dose if it differs, or a comment. Unless noted, calls come from the whole dose curve; as a rule, active = well fitted curve in the direction sought with a large enough effect; inconclusive = small, poorly fitted or top-dose-only effect, or another doubt; inactive = no such curve, though single readings can be large; an effect the other way counts as inactive or inconclusive. Unless noted, % is set by controls: 0 for no effect and ±100 for the full control effect.

SMILES	GALK inh	TrxR1 inh	TrxR1 substrate	Giardia killer	PI4K2A inh	Coupling enz
COC(=O)c1c(C)[nH]c(O)c1C=Nc1ccc(C#N)cc1	-1.7%	?	-8.0%	-9.4	-6.0	-35.6*
O=C(NN1C(=O)/C(=C/C=C/c2ccco2)SC1=S)c1ccncc1	-4.3%	12.6µM*	-7.4%	8.0	?	1.4
CCOc1ccccc1N(C)C(=O)CCS(=O)(=O)c1ccc2c(c1)NC(=O)C(C)S2 (centres undefined)	-5.3%	70.8µM*	-4.1%	34.1	3.2	.
O=C(/C=C/c1ccco1)NCC(=O)N/N=C/c1ccc([N+](=O)[O-])cc1	1.2%	44.7µM*	-9.6%	-21.4	?	1.0
O=C(c1ccc(-c2cccc(C(F)(F)F)c2)o1)N1CCOCC1	1.7%	1.0%[57.1 µM]	8.0%[57.1 µM]	-7.7	8.8	2.7
N#C/C(=C/c1ccc(N2CCOCC2)o1)c1ccc(Br)cc1	-5.7%	11.2µM*	-17.2%	10.4	0.1	.
COC(=O)/C=C\C(C#N)(C#N)N=Cc1ccc(OC)cc1	.	2.24µM*	-5.3%	-10.8	-4.9	.
Nc1ccc(Oc2ccc([N+](=O)[O-])cc2[N+](=O)[O-])cc1	0.8%	24.5%[57.1 µM]	2.4%[57.1 µM]	1.6	14.1	-12.3
Cc1ccc(CNc2ccc3c(c2)OCO3)cc1	2.3%	?	6.2%	-5.3	-9.4	-36.6*
COc1ccc(COC[C@H](C)[C@H](O)[C@@H](C)[C@H]2OC(=O)[C@@H]2C)cc1	.	7.94µM*!	-3.4%	-7.0	-0.2	0.6
O=C(CS(=O)(=O)c1ccccc1)Nc1ncc([N+](=O)[O-])s1	-1.3%	10.6%[57.1 µM]	1.9%[57.1 µM]	?	-1.3	7.5
COc1ccc(C2(CNC(=O)c3cc(OC)c(OC)c(OC)c3)CCCC2)cc1OC	.	13.1%	0.7%	-16.7	-0.2	.
O=C(Cc1ccc(Cl)cc1)Nc1ccccc1Sc1ccccc1	-0.1%	-12.3%	-10.2%	?	2.6	-0.9
CCC[C@H]1[C@@H](OC(=O)NCc2cccnc2)CC[C@@]23CCCN2C(=O)CCC[C@@H]13	.	.	.	.	-0.1	.
COc1cccc(CNC(=O)C2=C(C)C(=O)OC23CCN(C(C)=O)CC3)c1OC	.	4.6%	-0.1%	.	2.1	.
CCCCN1CC[C@H]2C=CC[C@@H](C(=O)NCc3cccnc3)[C@H]2C1=O	.	11.5%	8.9%	.	.	.
O=C(Nc1ccc2nc(-c3ccc(Br)o3)[nH]c2c1)c1ccco1	1.3%	-53.9%	5.5%[57.1 µM]	-4.5	3.3	-11.9
CCN1CCC(N(Cc2cccc(OC)c2)C(=O)Nc2cccc(C(F)(F)F)c2)CC1	.	16.1%	-0.2%	.	-1.4	.
O=c1[nH]c(=O)n([C@H]2O[C@H](CO)[C@@H](O)[C@@H]2O)cc1/C=C\Br	.	.	.	.	-0.4	.
O=C1ON=C(c2ccccc2)/C1=C/c1ccc(-c2ccccc2[N+](=O)[O-])o1	-11.5%	?	-5.6%	0.7	?	-7.2
Cc1cc(N2CCCC2)ccc1/C=C1/C(=O)N(C)C(=S)N1C	4.0%	10.8%	-0.1%	4.8	-3.0	0.0
O=C(Nc1ccc2oc(-c3ccncc3)nc2c1)c1ccc([N+](=O)[O-])o1	-2.6%	5.6%	0.4%	-80.1*	-1.5	-0.7
O=C1Cc2ccccc2Sc2c(OCCN3CCCCC3)cccc21	3.6%	-22.7%	-13.0%	-5.3	-5.2	-50.5*
S=c1nc[nH]c2c1cnn2-c1ccccc1	-2.2%	2.6%	3.6%	11.1	-1.5	-0.7
CCNC(=O)NC(=O)c1csc([N+](=O)[O-])c1	6.2%	7.2%[57.1 µM]	3.3%[57.1 µM]	?	-1.7	1.9
SMILES	GALK inh	TrxR1 inh	TrxR1 substrate	Giardia killer	PI4K2A inh	Coupling enz
CNc1ccc(C(=O)Oc2cc(O/N=[N+](\[O-])N(C)C)c([N+](=O)[O-])cc2[N+](=O)[O-])cc1	.	25.1µM*	-24.9%	-9.7	.	-16.4
COc1cccc(C(=O)n2nc(-c3ccco3)nc2NCc2cccs2)c1	.	10.2%	8.5%	.	9.5	.
CN1/C(=C/C=C/c2n(C)c3cc([N+](=O)[O-])c([N+](=O)[O-])cc3[n+]2C)C(C)(C)c2ccccc21	.	.	.	.	-74.5*	.
N#CN=c1snc(-c2ccccc2)n1-c1ccc(Br)cc1	.	10.1%[0.0914 µM]	8.4%[0.0914 µM]	18.1	.	.
Clc1ccc2c(N/N=C/c3ccc(Br)cc3)ccnc2c1	2.3%	-3.2%	-8.2%	-95.6*	8.6	4.1
C=C1CN(CC(=O)OC)S(=O)(=O)c2ccccc21	2.6%	?	6.4%[57.1 µM]	3.3	-6.2	2.3
CC(=O)c1ccc(NC(=O)CSC2=Nc3ccccc3N=C(c3ccc(F)cc3)C2)cc1	.	1.0%[57.1 µM]	-4.6%[57.1 µM]	.	-0.4	.
COc1ccccc1CNC(=O)c1cc2ccc3ccc(C)[nH]c3c2n1	.	21.0%	2.6%	.	14.5	.
N#C/C(=C\c1ccc(C(=O)O)cc1)c1ccccn1	12.0%	0.8%[57.1 µM]	-10.2%	-15.7	-65.2*	1.7
CCCCCCc1c(C)c2c(cc(C)c3c(C)coc32)oc1=O	.	32.3%	24.6%	.	3.0	.
O=[N+]([O-])c1ccc(Sc2cccc3cccnc23)c([N+](=O)[O-])c1	-2.7%	47.5%	3.0%	-14.9	-28.5	-46.6*
Cc1ccc(C)c2c(/C=C/c3ccc(N(C)C)cc3)ccnc12	.	-13.0%	-3.4%	.	.	.
Cc1cc(=O)n2c(C(=O)Nc3ccc(C(=O)OC(C)C)cc3)c(C(=O)Nc3ccccc3)sc2n1	0.2%	50.1µM*	-1.8%	-9.6	3.7	-3.3
COc1cc(SC#N)ccc1N=Cc1c(C)[nH]n(-c2cccc3ccccc23)c1=O	3.5%	-16.5%	-9.7%	-4.6	-52.6*	0.9
COc1cc(-c2nnc(SCC(=O)Nc3ccc4c(c3)OCCO4)o2)cc(OC)c1OC	0.5%	18.1%	2.2%	0.4	-55.5*	-2.5
S=c1[nH]nc(-c2cc(-c3ccccn3)nc3ccccc23)o1	-6.9%	56.2µM*	-7.8%	7.2	12.6	5.5
Cc1ccc(/C=C/C(=O)N2CCC(c3nc4ccccc4o3)CC2)cc1	.	0.3%	-9.6%	.	0.6	.
CC1(C)Cc2ccccc2C2=NNC(=O)C2=N1	-0.1%	313.1%	124.3%	13.1	?	-56.8*
Cn1c(/C=C/c2ccccc2)nc2ccccc21	23.6%	37.7%	82.3%	?	-66.2*	-9.8
Cc1[nH]n(-c2ccccc2)c(=O)c1-c1ccc(Cl)cc1	-0.8%	1.1%	2.3%	-20.8	-2.2	1.1
CS(=O)(=O)Nc1ccc(C2=NN(S(C)(=O)=O)C(c3ccccc3)C2)cc1 (centres undefined)	0.1%	79.4µM*	162.6%	6.0	3.2	-1.3
C=CCOC(=O)/C(=C/c1ccco1)NC(=O)/C=C/c1ccccc1	4.0%	17.8µM*	-4.7%	-4.9	-1.6	-3.5

Assay outcomes (PubChem)
